Assay [1] is described as follows: antimalarial activity against Dd2 strain (AID 2302;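 active = growth inhibition above 50% at the single 2 µM test dose, taken to imply half-maximal potency below 2 µM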;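 also: 0% = DMSO untreated growth and 100% = chloroquine plus artemisinin killed control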). Conditions: P. falciparum Dd2 in RBCs, LDH growth readout, 72 h; at 2 µM; active compounds read high.
A short description of assay [2]: human hepatoma cell viability loss – ATP luminescence, cytotoxicity control for P. falciparum antimalarial project, primary screen (AID 2303;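 active = inhibition above 50%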;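 also: 0% = DMSO wells and 100% = digitonin-killed cells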). Conditions: HepG2 viability, 24-48 h, at 10 µM, active compounds read high.
Assay [3] has as its target L-lactate dehydrogenase (Plasmodium falciparum (isolate CDC / Honduras)) (UniProt Q27743). Put plainly: PfLDH activity inhibition – cell lysate, 3D7 strain, counter-screen for P. falciparum growth inhibition project (AID 2304).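 Also: 0% = vehicle and 100% = reference inhibitor.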 Conditions: P. falciparum 3D7 crude extract, LDH APAD/NBT absorbance; at 2 µM; active compounds read high.
Assay [4] can be described thus: inhibition of 3D7 malaria parasite growth – strain 3D7 (AID 2306).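 Also: 0% = DMSO wells and 100% = chloroquine plus artemisinin control wells.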 Conditions: P. falciparum 3D7 erythrocytic growth, LDH absorbance, 72 h; at 2 µM; active compounds read high.
The target in assay [5] is Calcium-dependent protein kinase 1 (Plasmodium falciparum (isolate 3D7)) (UniProt P62344). The experiment in a line: PfCDPK1 kinase inhibitors, biochemical, TCAMS library (AID 1159585; cut-off not given, nearly all actives have IC50 up to about 0.98 µM;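 also: inhibitors leave more ATP so luminescence rises with inhibition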). Conditions: recombinant PfCDPK1, Kinase-Glo ATP depletion luminescence.
The target of assay [6] is Plasmodium falciparum protein kinase 6 (PK6, PF3D7_1337100) (UniProt Q8IDW1). The experiment in a line: PfPK6 kinase inhibitors, biochemical, TCAMS library (AID 1159586). Conditions: recombinant PfPK6, Kinase-Glo ATP depletion luminescence.
The target in assay [7] is Protein kinase 7 (PK7), Plasmodium falciparum 3D7 (PF3D7_0213400) (UniProt Q7YTF7). Put plainly: inhibition of Plasmodium PK7 catalytic activity – biochemical, TCAMS antimalarial set, Kinase-Glo luminescence (AID 1159587). Conditions: recombinant PfPK7, Kinase-Glo ATP depletion luminescence.
Assay [8] has as its target Calcium-dependent protein kinase 4 (Plasmodium falciparum (isolate 3D7)) (UniProt Q8IBS5). The experiment in a line: PfCDPK4 kinase inhibitors, biochemical, TCAMS library (AID 1159588; cut-off not given, nearly all actives have IC50 up to about 0.91 µM). Conditions: recombinant PfCDPK4, Kinase-Glo ATP depletion luminescence.

This note sets out measurements from PubChem BioAssay.

Values without a mark were called inactive. For some of these results: Entries with a potency or affinity are not part of this list. Calls of active or inactive are those of the source. Unless noted, no rule for the calls is given here.

Plasmodium falciparum protein kinase 6 (PK6, PF3D7_1337100), sequence (Q8IDW1 1-305): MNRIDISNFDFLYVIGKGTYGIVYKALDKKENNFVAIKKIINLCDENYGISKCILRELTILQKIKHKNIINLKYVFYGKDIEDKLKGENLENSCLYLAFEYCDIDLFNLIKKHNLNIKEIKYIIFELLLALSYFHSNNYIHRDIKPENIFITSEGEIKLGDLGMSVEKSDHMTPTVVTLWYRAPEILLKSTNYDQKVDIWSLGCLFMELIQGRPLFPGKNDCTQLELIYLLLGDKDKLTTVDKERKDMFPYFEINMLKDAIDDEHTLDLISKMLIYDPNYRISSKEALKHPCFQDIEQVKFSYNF
Protein kinase 7 (PK7), Plasmodium falciparum 3D7 (PF3D7_0213400), sequence (Q7YTF7 1-343): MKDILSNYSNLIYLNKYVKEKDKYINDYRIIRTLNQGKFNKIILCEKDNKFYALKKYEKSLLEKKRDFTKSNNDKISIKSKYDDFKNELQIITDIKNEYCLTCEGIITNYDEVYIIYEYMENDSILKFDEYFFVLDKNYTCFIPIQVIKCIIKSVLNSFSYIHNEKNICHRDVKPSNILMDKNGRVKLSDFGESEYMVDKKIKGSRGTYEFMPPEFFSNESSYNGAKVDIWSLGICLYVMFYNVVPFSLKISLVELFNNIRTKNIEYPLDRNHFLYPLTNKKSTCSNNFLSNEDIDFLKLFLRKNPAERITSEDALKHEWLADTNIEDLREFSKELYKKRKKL
Calcium-dependent protein kinase 1 (Plasmodium falciparum (isolate 3D7)), sequence (P62344 whole entry, looked up): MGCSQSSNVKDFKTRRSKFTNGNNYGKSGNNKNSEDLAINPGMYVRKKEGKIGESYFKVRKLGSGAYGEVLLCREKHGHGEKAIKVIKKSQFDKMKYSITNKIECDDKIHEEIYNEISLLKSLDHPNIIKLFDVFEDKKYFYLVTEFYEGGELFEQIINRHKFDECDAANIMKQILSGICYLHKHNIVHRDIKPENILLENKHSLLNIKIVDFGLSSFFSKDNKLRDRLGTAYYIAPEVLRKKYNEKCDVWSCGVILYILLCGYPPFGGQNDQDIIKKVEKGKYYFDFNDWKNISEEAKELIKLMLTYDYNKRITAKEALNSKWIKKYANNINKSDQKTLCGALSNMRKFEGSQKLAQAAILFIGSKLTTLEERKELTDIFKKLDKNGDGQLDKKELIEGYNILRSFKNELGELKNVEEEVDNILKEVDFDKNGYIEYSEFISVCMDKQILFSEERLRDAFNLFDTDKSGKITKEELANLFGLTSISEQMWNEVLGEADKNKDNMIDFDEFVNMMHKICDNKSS
L-lactate dehydrogenase (Plasmodium falciparum (isolate CDC / Honduras)), sequence (Q27743 whole entry, looked up): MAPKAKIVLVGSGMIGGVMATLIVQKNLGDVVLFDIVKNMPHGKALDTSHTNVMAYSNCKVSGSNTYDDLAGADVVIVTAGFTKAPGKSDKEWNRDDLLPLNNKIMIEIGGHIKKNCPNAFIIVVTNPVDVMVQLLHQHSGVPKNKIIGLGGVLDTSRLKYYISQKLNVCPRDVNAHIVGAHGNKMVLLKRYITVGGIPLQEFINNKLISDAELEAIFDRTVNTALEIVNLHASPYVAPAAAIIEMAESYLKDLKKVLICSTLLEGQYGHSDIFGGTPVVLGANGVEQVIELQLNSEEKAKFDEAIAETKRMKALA
Calcium-dependent protein kinase 4 (Plasmodium falciparum (isolate 3D7)), sequence (Q8IBS5 whole entry, looked up): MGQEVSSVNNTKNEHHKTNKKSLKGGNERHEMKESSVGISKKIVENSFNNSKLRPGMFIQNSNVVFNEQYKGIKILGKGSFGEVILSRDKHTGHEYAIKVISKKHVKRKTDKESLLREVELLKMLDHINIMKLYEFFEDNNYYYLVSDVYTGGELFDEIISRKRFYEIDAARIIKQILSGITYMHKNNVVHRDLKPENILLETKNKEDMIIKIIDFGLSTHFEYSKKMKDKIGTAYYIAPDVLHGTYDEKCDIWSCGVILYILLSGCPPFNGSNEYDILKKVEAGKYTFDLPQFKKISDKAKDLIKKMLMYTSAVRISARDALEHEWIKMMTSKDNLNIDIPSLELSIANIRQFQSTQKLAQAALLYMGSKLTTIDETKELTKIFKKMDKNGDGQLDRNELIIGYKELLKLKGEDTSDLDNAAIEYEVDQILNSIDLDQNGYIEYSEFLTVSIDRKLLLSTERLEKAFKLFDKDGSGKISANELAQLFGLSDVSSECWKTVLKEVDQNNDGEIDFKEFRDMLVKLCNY

In the case of `COC(=O)c1cccc(CNCc2cccc(-c3ccc(-c4nc5ccc(C(F)(F)F)cc5[nH]4)cc3)c2)c1`, the growth inhibition in assay [1] is 83% (active); in assay [4] it was 102% (active). The inhibition in assay [2] is 13%; in assay [3], 3%. The outcome in assay [5], in assay [6], in assay [7] and in assay [8] was inactive.

`CC(C)CNCc1ccc(-c2cccc(-c3nc4ccccc4[nH]3)c2)cc1`: the growth inhibition was 98% (active) in assay [1] and 99% (active) in assay [4]. The figures for the inhibition in assay [2] and in assay [3] were 53% (active) and -5%, respectively. Further, the result in assay [5], in assay [6], in assay [7] and in assay [8] was inactive.

Turning to `COc1ccc(CCOc2c(C)nc(N)nc2N)cc1OC`, the growth inhibition in assay [1] is 22%; in assay [4], 96% (active). Besides, the values for the inhibition in assay [2] and in assay [3] were 66% (active) and 4%, respectively. Also, the result in assay [5], in assay [6], in assay [7] and in assay [8] was inactive.

On to `CC(=O)Nc1cccc(CNCc2ccc(-c3cnc(N4CCCC(C)(C)C4)nc3)cc2)c1`, for which the growth inhibition in assay [1] is 75% (active); in assay [4], 93% (active). For the same compound, the inhibition in assay [2] was 10%; in assay [3], 0%. The result in assay [5], in assay [6], in assay [7] and in assay [8] was inactive.

With `CCOc1ccc(-c2nonc2NC(=O)c2ccc(OC(C)C)cc2)cc1OCC`, the growth inhibition in assay [1] and in assay [4] was 100% (active) each time. In addition, the inhibition in assay [2] was 13%; in assay [3], -2%. Moreover, the result in assay [5], in assay [6], in assay [7] and in assay [8] was inactive.

Consider `Fc1ccccc1C=NNc1ccnc2ccc(C(F)(F)F)cc12`, for which the figures for the growth inhibition in assay [1] and in assay [4] were 61% (active) and 100% (active), respectively. The inhibition in assay [2] is 5%; in assay [3], 3%. In addition, the result in assay [5], in assay [6], in assay [7] and in assay [8] was inactive.

For the compound `O=C(Nc1ccc(-c2cccc(-c3nc4ccccc4[nH]3)c2)cc1)N[C@@H]1C[C@H]1c1ccccc1`, the figures for the growth inhibition in assay [1] and in assay [4] were 6% and 84% (active), respectively. In addition, the inhibition is 63% (active) in assay [2] and -2% in assay [3]. For the same compound, the outcome in assay [5], in assay [6], in assay [7] and in assay [8] was inactive.

In the case of `COc1cc(Nc2nccc(N3CCC(NS(=O)(=O)c4ccc(NC(C)=O)cc4)CC3)n2)cc(OC)c1OC`, the growth inhibition is 42% in assay [1] and 91% (active) in assay [4]. The inhibition in assay [2] was -5%; in assay [3] it was -3%. In addition, the result in assay [5], in assay [6], in assay [7] and in assay [8] was inactive.

In the case of `Cc1nc(N=C(N)N)nc2ccc(C(C)(C)C)cc12`, the growth inhibition in assay [1] is 91% (active); in assay [4], 96% (active). Moreover, the values for the inhibition in assay [2] and in assay [3] were 4% and -1%, respectively. For the same compound, the outcome in assay [5], in assay [6], in assay [7] and in assay [8] was inactive.

Consider `Cc1cc(C)cc(NC(=S)NCCCCN2CCN(c3cccc(Cl)c3)CC2)c1`, for which the growth inhibition is 13% in assay [1] and 88% (active) in assay [4]. The inhibition in assay [2] is 11%; in assay [3], 3%. The result in assay [5], in assay [6], in assay [7] and in assay [8] was inactive.

On to `CN(C)c1cccc2c1nc(-c1ccco1)n2CCNCc1ccccc1`, for which the growth inhibition was 97% (active) in assay [1] and 98% (active) in assay [4]. The inhibition in assay [2] is -1%; in assay [3], 2%. In addition, the outcome in assay [5], in assay [6], in assay [7] and in assay [8] was inactive.

As to `Nc1ncc(Cc2ccc3c(ccc4ccccc43)c2)c(N)n1`, the growth inhibition in assay [1] was 3%; in assay [4] it was 97% (active). Further, the inhibition was 9% in assay [2] and -5% in assay [3]. The outcome in assay [5], in assay [6], in assay [7] and in assay [8] was inactive.

Take `CCNc1cc(C(=O)N[C@@H](Cc2ccccc2)[C@H](O)CNC23CC4CC(CC(C4)C2)C3)cc(N2CCCCS2(=O)=O)c1`: the growth inhibition is 99% (active) in assay [1] and 98% (active) in assay [4]. Further, the values for the inhibition in assay [2] and in assay [3] were 3% and -2%, respectively. The outcome in assay [5], in assay [6], in assay [7] and in assay [8] was inactive.

Turning to `CCCN(CCCCNC(=O)c1ccc(-c2cccnc2)cc1)C1CCc2c(O)cccc2C1` (stereo not given), the growth inhibition was 16% in assay [1] and 87% (active) in assay [4]. Besides, the figures for the inhibition in assay [2] and in assay [3] were -1% and 0%, respectively. Further, the outcome in assay [5], in assay [6], in assay [7] and in assay [8] was inactive.

With `CCOc1cc(C(=O)NCCN(C(C)C)C(C)C)ccc1-c1nc2ccc(Cl)cc2[nH]1`, the results for the growth inhibition in assay [1] and in assay [4] were 90% (active) and 101% (active), respectively. Besides, the figures for the inhibition in assay [2] and in assay [3] were 4% and 2%, respectively. For the same compound, the result in assay [5], in assay [6], in assay [7] and in assay [8] was inactive.

Take `Cc1cccc2[nH]c(-c3ccc(-c4cccc(CN5CCN(c6ccc(C#N)cn6)CC5)c4)s3)nc12`: the values for the growth inhibition in assay [1] and in assay [4] were 8% and 85% (active), respectively. For the same compound, the values for the inhibition in assay [2] and in assay [3] were 37% and 2%, respectively. Besides, the outcome in assay [5], in assay [6], in assay [7] and in assay [8] was inactive.

Take `Nc1cc(-c2ccc3ccccc3c2)nc2ccccc12`: the figures for the growth inhibition in assay [1] and in assay [4] were 52% (active) and 99% (active), respectively. For the same compound, the inhibition in assay [2] is 19%; in assay [3], -2%. For the same compound, the outcome in assay [5], in assay [6], in assay [7] and in assay [8] was inactive.

Take `C=CCn1c(=N)c(C(=O)NCc2ccc(F)cc2)cc2c(=O)n3cccc(C)c3nc21`: the growth inhibition is 11% in assay [1] and 92% (active) in assay [4]. Further, the values for the inhibition in assay [2] and in assay [3] were 16% and -2%, respectively. The outcome in assay [5], in assay [6], in assay [7] and in assay [8] was inactive.

In the case of `CCOc1cc(Br)c(C(C)NC(=O)c2cccc(OC)c2)cc1OCC` (stereo not given), the growth inhibition is 37% in assay [1] and 90% (active) in assay [4]. Also, the inhibition in assay [2] is -1%; in assay [3], 3%. The outcome in assay [5], in assay [6], in assay [7] and in assay [8] was inactive.

As for `COc1ccc(CNCc2ccc(-c3ccc(-c4nc5ccccc5[nH]4)cc3)cc2)cc1`, the growth inhibition in assay [1] was 89% (active); in assay [4], 103% (active). Besides, the inhibition in assay [2] is 63% (active); in assay [3], -4%. For the same compound, the outcome in assay [5], in assay [6], in assay [7] and in assay [8] was inactive.
